Among the data in ChEMBL document CHEMBL4513216, “Probing the Open Global Health Chemical Diversity Library for Multistage-Active Starting Points for Next-Generation Antimalarials” (ACS Infect Dis, 2020) are INHIBITION values, retold here.

The campaign covered roughly 69,000 compounds. About 8,600 (12%) showed an effect of 50% or more. This is one part of a sample in which strong results are shown more often than they occur.

This test has as its system Plasmodium berghei. In words: Screen against P. berghei liver stage (PbLuc), transformed with Luciferase, at 10uM. The test is classed as functional, HepG2. The following applies: tested at 10 uM.
Regarding `COC1COC2(CCN(C(=O)c3ncccn3)CC2)C1` (stereo unspecified), the INHIBITION amounted to 37.8%.
With `CC(C)(CO)Nc1c(NCc2ccccc2)c(=O)c1=O`, the INHIBITION is listed as 17.7%.
As for `O=C(CCc1cc2n(n1)CCCNC2)N1CCSCC1`, the figure is -24.7%; as for `Fc1ccc(OCCCNC2=NCCN2)cc1`, 54.4%.
For `Cc1ccc(CN(C)C(=O)CN2CCCCC2Cn2cncn2)cc1` (stereo unspecified) the value was 74.2%; for `CC(C)CN1CCC2(C1)CN(S(=O)(=O)c1cn(C)cn1)C2`, 35.8%.
With `Cc1noc(C)c1-c1cc(CCC2CN(C(=O)CN)CCO2)ncn1` (stereo unspecified), the INHIBITION amounted to -7.005%.
As for `CCOc1ccccc1-n1c(C2CCC2)n[nH]c1=O`, the figure is -27.5%; as for `Cn1ccc(C(=O)NC2CCC23CCN(C(=O)c2ccncc2)CC3)c1` (stereo unspecified), 13.5%; as for `Cn1nnc(NCc2ccc(-c3ccc(Cl)cc3)o2)n1`, 49.7%.
`O=C(N1CCCC(n2cncn2)C1)C1(c2cccc(F)c2)CC1` (stereo unspecified): the INHIBITION is reported as 23.7%.
For `CC(C)CCC(=O)N1CCCC2(CCN(Cc3ccccc3C#N)C2)C1` (stereo unspecified) the value was 1.71%; for `CN(C)CC1CN(C(=O)NCc2ccccc2)Cc2nccn2C1` (stereo unspecified), 13.5%.
For `CC1CN(C)CCN1C(=O)c1cnn(-c2cccc(Cl)c2)c1` (stereo unspecified) the value was 74.4%; for `COc1ccc(CNC(=O)NCCc2nc(C)c(C)s2)cn1`, 31.2%.
With `C[S+]([O-])c1cccc(NC(=O)N[C@H](CCO)c2ccccc2)c1` (stereo partly specified), the INHIBITION was 11.5%.
For `CN(CC(=O)Nc1cc(CC2CCCCC2)n[nH]1)S(C)(=O)=O` the value was -37%.
As for `CC(C)N1CCC(Cc2cncc(-c3ccccc3C(=O)O)n2)CC1`, the figure is 38.7%; as for `COCCNC(=O)C[C@@H]1COC[C@H]2CN(Cc3cccnc3)C[C@@H]12`, 40.5%; as for `CCN(CC)C1CCN(C(=O)NCc2cccc(-n3cccn3)c2)C1` (stereo unspecified), 27%.
Take `CC(C)NC(=O)CCNC(=O)CCc1cc(Br)cs1`: the INHIBITION was -35.3%.
As for `Cc1ncc(-c2ccccn2)c(CCNC(=O)CCC2CCCO2)n1` (stereo unspecified), the figure is 28.5%; as for `Cc1ccc(-c2nnc(C3CCCN3S(=O)(=O)c3cnn(C)c3C)o2)s1` (stereo unspecified), 19.02%; as for `COc1cccc(-c2ccnc(C3CCNCC3)c2)c1`, -23.8%.
For `Cc1cccc(C(=O)N(CC(=O)O)CC(C)C)c1` the value was 28.1%.
As for `Cc1cc(=O)n2ncnc2n1CC(O)c1ccccc1Cl` (stereo unspecified), the figure is 2.37%; as for `Cc1nc(C)n(C2CCCN(C(=O)c3ccc4nccn4c3)C2)n1` (stereo unspecified), 20.8%; as for `O=C(OC1CCC1)c1ncccc1C(F)(F)F`, 42.8%.
Consider `Cc1cccnc1NCCNC(=O)C1CCN(Cc2ccco2)CC1`, for which the INHIBITION is 48.4%.
As for `CCOC(=O)CC(C)Nc1nc(C2CCCC2)nc2c1cnn2C` (stereo unspecified), the figure is 61%; as for `CN(C)C(=O)c1ccc(C2CCCN2C(=O)CCC2=NNC(=O)CC2)s1` (stereo unspecified), 56.7%; as for `CCCC1c2cccn2CCN1C(=O)c1cc(CC)no1` (stereo unspecified), 44.1%.
As for `Cc1ccc(CC(=O)N2CCCCC2Cn2cccn2)cn1` (stereo unspecified), the figure is 30.3%; as for `COc1cccc(CC(=O)NCc2cnc(C)nc2C2CCCN2C)c1` (stereo unspecified), 36.7%.
For `CCOCC1CN(Cc2cccc(C#N)c2)Cc2nccn2C1` (stereo unspecified) the value was 41.8%.
As to `Cc1noc(C)c1CN1Cc2nccn2CC(CN2CCOCC2)C1` (stereo unspecified), the INHIBITION stood at 18.3%.
For the molecule `CN(CC(N)=O)CC(=O)N1CC=C(c2ccccc2)CC1`, the INHIBITION is reported as -46.4%.
As for `c1ccc(OCCCN2CCOC(CNc3cccnn3)C2)cc1` (stereo unspecified), the figure is -65.3%.
`O=c1c2sccc2ncn1Cc1cc(C2CC2)[nH]n1`: the INHIBITION is 37.6%.
In the case of `O=C(NCCN1CCOCC1)c1ccn(-c2ccc3ccccn23)n1`, the INHIBITION is on record as 47.2%.
As for `CCN(Cc1c(F)cccc1F)Cn1nc(C)c2c(C)onc2c1=O`, the figure is 12.7%; as for `O=C(c1cccnc1)N1CCCC(Cc2nccs2)C1` (stereo unspecified), -9.27%.
As for `c1ccc(CN2CCC3(CC2)CCN(Cc2cccs2)C3)nc1`, the figure is -4.27%; as for `CNC(=O)CNC(=O)Nc1cc(-c2ccccc2)ns1`, 73.3%.
Take `Cc1nc(C)n(C2CCCN(C(=O)c3ccnc(N(C)C)c3)C2)n1` (stereo unspecified): the INHIBITION worked out at 14.4%.
For `CNc1cc(N2CCCC2CNCc2ccco2)ncn1` (stereo unspecified) the value was 59.8%; for `CC(NC(=O)CCCOc1ccc(F)cc1)c1nnc2n1CCC2` (stereo unspecified), -12.2%.
For `c1ccc(CN2CCC3(CC2)CC(Nc2nccs2)CO3)nc1` (stereo unspecified) the value was 53.2%.
For `CCc1ocnc1C(=O)N1CCCC1c1noc(C2CC2)n1` (stereo unspecified) the value was 34.2%; for `COc1ncc(NS(=O)(=O)c2ccc(F)c(F)c2)c(OC)n1`, 11.6%; for `Cc1ccc(C2(O)CCN(C(=O)c3sccc3S(N)(=O)=O)CC2)nc1`, -11.3%.
As for `Cc1nc(C)n(CC2CCCN(CC(=O)N3CCCC3)C2)n1` (stereo unspecified), the INHIBITION is reported as 7.67%.
For `Cc1ccc(-n2cc(CN3CCOCC3)c(-c3cccc(C)c3)n2)cc1` the value was 56.1%; for `CN(C)c1cc(CNC(=O)c2ccc(O)nc2)ccn1`, 9.64%.
For `CCC(C)N(C)CCNC(=O)c1ccccc1OCCOC` (stereo unspecified) the value was 8.64%; for `CC(c1ccco1)n1cc(-c2cc(CN3CCCC3)cs2)nn1` (stereo unspecified), 5.23%.
For `CCC1(CC)Cc2ccccc2-c2nc(CN(C)C)nc(O)c21` the value was 53.7%; for `CN(C)C(=O)CCC1CCCN(Cc2ccc(-c3cccnc3)cc2)C1` (stereo unspecified), 29.8%; for `CC(CN1CCOCC1)n1cncc1-c1cnn(Cc2ccccc2)c1` (stereo unspecified), -3.135%.
For `CCOC(=O)Cc1csc(NC(=O)c2cc3n(n2)CCCO3)n1`, the INHIBITION came out at -42.6%.
For `CC(NC(=O)CSCC(N)=O)c1ccc(Oc2ccccc2)cc1` (stereo unspecified) the value was 1.86%.
As for `COC1CCN(CC(=O)NCc2ccc(OCC(N)=O)cc2)CC1`, the figure is 2.45%; as for `CCOc1cccc(CNC(C)c2ccc(-n3ccnc3)cc2)c1O` (stereo unspecified), 47.1%; as for `CO[C@H]1CN(C(=O)c2ccccn2)[C@@H]2CCCO[C@H]12`, 36.4%.
With `CN1CCC(O)(CNCc2ccc(F)c(C(F)(F)F)c2)CC1`, the INHIBITION turned out to be 48.4%.
Take `CCc1ncc(C(=O)NCCN2CCNC2=O)cn1`: the INHIBITION stood at 22.285%.
